Results from PubChem BioAssay (EPA / NIEHS).
Results filed as inconclusive are left out. The source made the active and inactive calls. The calls were made as follows: active = hit-call score of the fitted dose curve at least 0.9, where 1 is the maximum; inconclusive = response in the unintended direction; inactive = score below 0.9.

biological target: human RAR-related Orphan Receptor gamma (RORg), RORC (gene 6097) (UniProt P51449); assay: ATG_RORg_TRANS: Attagene TRANS-FACTORIAL HepG2 Assay for human RAR-related Orphan Receptor gamma (RORg) (AID 2283011)
How it was run: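 Chimeric RORg-Gal4 transactivation in transfected HepG2; 24 h exposure; RT-PCR/capillary electrophoresis readout of reporter mRNA, DMSO baseline.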

Sequence of human RAR-related Orphan Receptor gamma (RORg), RORC (gene 6097) (P51449 whole entry, looked up, the tested form may be a part): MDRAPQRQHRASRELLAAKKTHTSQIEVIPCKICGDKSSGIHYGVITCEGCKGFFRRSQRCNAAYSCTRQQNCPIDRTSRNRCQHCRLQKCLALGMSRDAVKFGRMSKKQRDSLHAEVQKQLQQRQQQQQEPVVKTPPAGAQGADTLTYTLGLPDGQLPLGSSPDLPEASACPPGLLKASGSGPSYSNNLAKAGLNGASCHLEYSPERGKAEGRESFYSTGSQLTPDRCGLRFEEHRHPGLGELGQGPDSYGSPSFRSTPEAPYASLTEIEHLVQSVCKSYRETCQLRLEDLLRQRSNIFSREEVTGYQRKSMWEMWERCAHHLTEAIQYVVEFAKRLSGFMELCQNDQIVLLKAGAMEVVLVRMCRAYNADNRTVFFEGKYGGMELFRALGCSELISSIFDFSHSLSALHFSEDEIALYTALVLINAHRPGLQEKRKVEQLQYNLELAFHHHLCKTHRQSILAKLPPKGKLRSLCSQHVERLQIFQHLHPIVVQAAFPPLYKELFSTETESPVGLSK

SMILES | outcome
CCCC(C)C=O (stereo unspecified) | inactive
CC1(C)[C@@H]2CC[C@@]1(C)[C@H](O)C2 | inactive
NCCNCCN | inactive
C=CC(=O)OCCn1c(=O)n(CCOC(=O)C=C)c(=O)n(CCOC(=O)C=C)c1=O | inactive
ClCCCl | inactive
CCCCCCCCCCCCCOS(=O)(=O)O | inactive
Cc1ccc(O)c(C(C)(C)C)c1 | inactive
C=C[Si](OCC)(OCC)OCC | inactive
CC1=CCC(O)(C(C)C)CC1 (stereo unspecified) | inactive
O=C(Nc1ccccc1)c1cc([N+](=O)[O-])ccc1Cl | inactive
Clc1ccc(Cl)c(Cl)c1Cl | inactive

biological target: Retinoic acid receptor RXR-alpha (Homo sapiens) (UniProt P19793); assay: ATG_RXRa_TRANS: Attagene TRANS-FACTORIAL HepG2 Assay for human Retinoid X Receptor alpha (RXRa) (AID 2283012)
How it was run: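 Measures exogenous chimeric NR-GAL4 activity in transfected HepG2 liver cells after 24 h of dosing. Induced reporter mRNA was detected by RT-PCR with capillary electrophoresis, and gain of signal was analysed against DMSO.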

Sequence of Retinoic acid receptor RXR-alpha (Homo sapiens) (P19793 whole entry, looked up, the tested form may be a part): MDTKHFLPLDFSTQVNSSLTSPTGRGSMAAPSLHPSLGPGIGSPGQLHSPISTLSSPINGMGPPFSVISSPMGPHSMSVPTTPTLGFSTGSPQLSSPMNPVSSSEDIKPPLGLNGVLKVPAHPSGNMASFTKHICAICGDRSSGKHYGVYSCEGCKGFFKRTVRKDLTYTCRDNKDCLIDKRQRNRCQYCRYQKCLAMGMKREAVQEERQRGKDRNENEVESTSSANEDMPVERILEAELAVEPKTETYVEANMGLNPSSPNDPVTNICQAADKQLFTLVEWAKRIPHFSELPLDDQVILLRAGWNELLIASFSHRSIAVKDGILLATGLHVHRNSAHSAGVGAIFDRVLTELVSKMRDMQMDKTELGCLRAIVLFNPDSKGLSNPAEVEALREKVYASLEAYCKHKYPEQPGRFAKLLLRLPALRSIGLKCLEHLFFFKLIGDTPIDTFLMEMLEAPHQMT

SMILES | outcome | AC50
CC(=O)C(=O)O | inactive | 
O=C(O)c1cccc([N+](=O)[O-])c1 | inactive | 
O=C=NC1CCC(CC2CCC(N=C=O)CC2)CC1 (stereo unspecified) | inactive | 
Nc1cc(Cl)c(O)c(Cl)c1 | inactive | 
COc1ccnc(CS(=O)c2nc3cc(OC(F)F)ccc3[nH]2)c1OC (stereo unspecified) | inactive | 
CCO[Si](CCCS)(OCC)OCC | inactive | 
CCc1c(C)cc(N)c(CC)c1N | inactive | 
COC(C)CCO (stereo unspecified) |  | 53.7 µM (active)
O=S(=O)(O)c1ccc(O)c2ncccc12 | inactive | 
COc1ccc(Cl)cc1C | inactive | 
Cc1cccc(C)c1[N+](=O)[O-] | inactive | 
Nc1ccc(F)c([N+](=O)[O-])c1 | inactive | 
Cc1ccc2ccccc2n1 | inactive | 
CCCCC(CC)COCCC#N (stereo unspecified) | inactive | 
CCC(=O)OCc1ccccc1 | inactive | 
CC(=O)Nc1ccccc1O | inactive | 
COc1cc(C)cc(O)c1 | inactive | 
CC(=O)Nc1ccc(C)cc1C | inactive | 
CC(CCO)CCCC(C)(C)O (stereo unspecified) | inactive | 
O=Cc1ccc(Cl)c([N+](=O)[O-])c1 | inactive | 
